Data: the supplement of paper PMC10646978
± gives the standard deviation.

Legend:
Settings in all cases: modulator concentration 10 µM
[1] = test system: RAW-Dual (murine macrophage reporter line); test: NF-kB reporter (SEAP) activity fold change vs agonist alone; higher = enhanced NF-kB activity
Outline: (§1)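 Compound reached 10 μM final in each well by pin transfer, onto RAW-Dual murine macrophage reporter cells seeded at 50 000 per well in 384-well plates. After 1 hour at 37 °C, the cells were stimulated overnight with a PRR agonist. SEAP in the supernatant was read with QUANTI-Blue at 620 nm absorbance for NF-κB, and Lucia luciferase was read with QUANTI-Luc luminescence for IRF. Each signal was turned into fold change against the mean agonist-only control on the same plate, and two replicate plates were averaged with propagated errors.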

[2] = test system: RAW-Dual (murine macrophage reporter line); test: IRF reporter (Lucia luciferase) activity fold change vs agonist alone; higher = enhanced IRF activity
Outline: as §1

[3] = test system: RAW-Dual (murine macrophage reporter line); test: viability score (confluency relative to resting cells, overnight) (fraction); higher = more viable, active = viable (0.7 or more)
Outline: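 A compound met the cutoff when both of two confluency masks exceeded 70% of resting cells. Those masks were made with IncuCyte software from IncuCyte images of RAW-Dual macrophages treated overnight at 10 μM final. This is the basis of the viability score, which is confluency relative to resting cells.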

[4] = agonist: CpG ODN 1826 0.5 ug/mL

Row | SMILES | NF-kB reporter [1, 4] | NF-kB reporter ([1]; agonist: LPS 0.1 ug/mL) | NF-kB reporter ([1]; agonist: MPLA […]) | IRF reporter ([2]; agonist: 3'3'-cGAMP 10 ug/mL) | IRF reporter ([2]; agonist: LPS 0.1 ug/mL) | IRF reporter ([2]; agonist: MPLA […]) | viability score [3]
1 | Cn1nccc1C(=O)N1CCC(O)(C(F)(F)F)CC1 | 1.22 ± 0.29 | 0.996 ± 0.082 | 1.01 ± 0.078 | 0.92 ± 0.033 | 1.14 ± 0.13 | 1.3 ± 0.19 | 0.997 (active)
2 | COc1ccc2ncc(S(=O)(=O)c3ccccc3)c(N3CCN(c4ccccc4)CC3)c2c1 | 0.611 ± 0.034 | 0.924 ± 0.068 | 1.14 ± 0.13 | 1.05 ± 0.036 | 1.4 ± 0.16 | 1.13 ± 0.14 | 0.981 (active)
3 | CN(C)c1ccc(C2N(C)c3ccccc3N2C)cc1 | 1.2 ± 0.19 | 1.69 ± 0.13 | 2.19 ± 0.2 | 0.939 ± 0.031 | 1.88 ± 0.23 | 1.94 ± 0.25 | 0.858 (active)
4 | CCCCCCCC(=O)N[C@H](CN1CCCC1)[C@H](O)c1ccc2c(c1)OCCO2 | 0.989 ± 0.097 | 1.03 ± 0.067 | 1.21 ± 0.026 | 0.853 ± 0.047 | 1.03 ± 0.15 | 1.2 ± 0.11 | 0.968 (active)
5 | O=C(COC(=O)c1ccc2ccccc2n1)c1ccc(Br)cc1 | 0.988 ± 0.16 | 1.05 ± 0.11 | 1.06 ± 0.14 | 0.972 ± 0.033 | 1.29 ± 0.25 | 1.42 ± 0.26 | 1 (active)
6 | CCN(CC)c1ccc(C=NNC(=O)c2ccncc2)cc1 | 1.16 ± 0.11 | 0.926 ± 0.12 | 1.05 ± 0.06 | 0.676 ± 0.12 | 0.948 ± 0.058 | 1.11 ± 0.076 | 0.991 (active)
7 | CC(=NN1CCN(Cc2cccc3ccccc23)CC1)c1ccc(O)cc1 | 0.841 ± 0.062 | 0.886 ± 0.079 | 0.988 ± 0.026 | 0.849 ± 0.031 | 0.946 ± 0.1 | 0.963 ± 0.14 | 0.996 (active)
8 | CCn1c(C=Nn2cnnc2)nc2ccccc21 | 0.929 ± 0.11 | 1.08 ± 0.072 | 0.943 ± 0.036 | 0.972 ± 0.23 | 0.903 ± 0.048 | 0.911 ± 0.068 | 0.995 (active)
9 | Cc1ccc(S(=O)(=O)N2CCC2)cc1 | 1.03 ± 0.11 | 0.756 ± 0.097 | 1.07 ± 0.1 | 1.02 ± 0.047 | 1.37 ± 0.22 | 1.51 ± 0.39 | 1.02 (active)
10 | O=[N+]([O-])c1ccc(-n2cccc2C=NNc2nc(N3CCOCC3)nc(N3CCOCC3)n2)cc1 | 0.961 ± 0.42 | 1.09 ± 0.085 | 1.14 ± 0.13 | 0.691 ± 0.022 | 0.999 ± 0.1 | 1.25 ± 0.16 | 1 (active)
11 | Cl.NCCCC[C@H](N)C(=O)O | 1.03 ± 0.31 | 0.949 ± 0.063 | 1.01 ± 0.064 | 0.867 ± 0.052 | 1.2 ± 0.14 | 1.12 ± 0.18 | 1.01 (active)
12 | COC(=O)C1=CN(CC2CCCO2)C=C(C(=O)OC)C1c1ccc(OC)cc1 (centres undefined) | 1.1 ± 0.063 | 1.04 ± 0.079 | 1.09 ± 0.036 | 0.913 ± 0.037 | 0.993 ± 0.057 | 1.04 ± 0.1 | 0.993 (active)
13 | CN1CCN(c2nc3c(=O)[nH]cnc3n2C2OC(CO)C(O)C2O)CC1 (centres undefined) | 0.979 ± 0.11 | 1.03 ± 0.071 | 0.904 ± 0.084 | 1.01 ± 0.089 | 1.22 ± 0.082 | 1.08 ± 0.25 | 1.01 (active)
14 | O=C(CSc1ccc(F)cc1)N1CCn2nc3c(c2C1)CCC3 | 1.39 ± 0.087 | 1.01 ± 0.1 | 1.05 ± 0.056 | 1.03 ± 0.11 | 1.03 ± 0.064 | 1.03 ± 0.12 | 1 (active)
15 | N=C1NC(=O)C(=Cc2ccc(-c3ccc(F)cc3)o2)S1 | 0.507 ± 0.047 | 0.632 ± 0.042 | 0.964 ± 0.043 | 1.02 ± 0.17 | 0.989 ± 0.15 | 0.798 ± 0.13 | 1 (active)
16 | Oc1ccc(C=Cc2cc(O)cc(O)c2)cc1 | 0.984 ± 0.074 | 0.848 ± 0.042 | 1.23 ± 0.029 | 0.493 ± 0.028 | 0.48 ± 0.087 | 0.403 ± 0.084 | 0.904 (active)
17 | Cc1nccn1CC1CCc2c(c3ccccc3n2C)C1=O.Cl.O.O (centres undefined) | 0.604 ± 0.09 | 0.917 ± 0.11 | 0.765 ± 0.044 | 0.832 ± 0.025 | 1.35 ± 0.14 | 1.01 ± 0.15 | 0.284 (inactive)
18 | CN(C/C=C/C#CC(C)(C)C)Cc1cccc2ccccc12.Cl | 1.15 ± 0.054 | 0.905 ± 0.072 | 0.913 ± 0.049 | 1.07 ± 0.068 | 0.817 ± 0.14 | 0.885 ± 0.19 | 0.702 (active)
19 | O=C(NCCc1nc(C2CC2)cc(C(F)(F)F)n1)c1c(F)cccc1Cl | 1.01 ± 0.079 | 1.11 ± 0.087 | 0.943 ± 0.11 | 1.01 ± 0.053 | 1.13 ± 0.086 | 1.07 ± 0.12 | 1 (active)
20 | CC(C)(C)c1nc(-c2cccc(NS(=O)(=O)c3c(F)cccc3F)c2F)c(-c2ccnc(N)n2)s1 | 2.41 ± 0.12 | 1.77 ± 0.14 | 2.36 ± 0.1 | 0.67 ± 0.079 | 0.818 ± 0.071 | 1.1 ± 0.2 | 0.763 (active)
21 | COCCNC(=O)C=Cc1ccccc1 | 1.12 ± 0.12 | 0.936 ± 0.085 | 1.05 ± 0.072 | 1.02 ± 0.15 | 0.98 ± 0.055 | 1.03 ± 0.074 | 0.991 (active)
22 | O=C(O)CC(C(=O)O)N1C(=O)C(=C2C(=O)Nc3ccc(Br)cc32)SC1=S (centres undefined) | 0.775 ± 0.28 | 1.05 ± 0.11 | 0.837 ± 0.069 | 0.894 ± 0.036 | 1.24 ± 0.15 | 1.59 ± 0.4 | 0.995 (active)
23 | Cc1ccc(NC(=O)CSc2nc3ccccc3[nH]2)cc1.Cl | 1.28 ± 0.37 | 1.15 ± 0.1 | 1.02 ± 0.068 | 0.764 ± 0.036 | 1.19 ± 0.13 | 1.42 ± 0.16 | 0.388 (inactive)
24 | COc1ccc(C(=O)Nc2nc(C)c(C)s2)cc1OC | 0.904 ± 0.093 | 1.02 ± 0.056 | 0.994 ± 0.064 | 0.981 ± 0.024 | 1.55 ± 0.26 | 1.16 ± 0.27 | 1.01 (active)
25 | FC(F)(F)c1ccnc(NC2CCN(c3ncnc4c3CCCC4)CC2)n1 | 0.884 ± 0.083 | 1.35 ± 0.11 | 1.86 ± 0.081 | 1.21 ± 0.069 | 1.65 ± 0.16 | 1.59 ± 0.18 | 0.318 (inactive)
26 | CC[C@@H]1C(=O)N(C)c2cnc(Nc3ccc(C(=O)N[C@H]4CC[C@H](N5CCN(CC6CC6)CC5)CC4)cc3OC)nc2N1C(C)C | 0.553 ± 0.077 | 1.22 ± 0.31 | 4.21 ± 0.23 | 0.0547 ± 0.0068 | 0.0624 ± 0.0084 | 0.138 ± 0.012 | 0.018 (inactive)
27 | Cc1[nH]c2ccc(Br)cc2c(=O)c1CN1CCCCC1 | 0.828 ± 0.092 | 0.97 ± 0.054 | 0.899 ± 0.054 | 0.951 ± 0.035 | 1.25 ± 0.17 | 0.92 ± 0.091 | 1 (active)
